Many of the other results were omitted from the sample, so hits are more common in it than they were.
AMPAR-TARP mod: modulates AMPAR-stargazin complexes; O88602+P19491; HEK293 GluA2+stargazin, membrane potential dye (FDSS), glutamate EC50; hits were called plate by plate, in both directions; calls only at 30 µM; 40,000 tested, 3.5% active; AID 1259245;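 active means any of four per-well response measures lying three or more SD from its plate-wide compound average, in either direction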
Target sequence (O88602 whole entry, looked up): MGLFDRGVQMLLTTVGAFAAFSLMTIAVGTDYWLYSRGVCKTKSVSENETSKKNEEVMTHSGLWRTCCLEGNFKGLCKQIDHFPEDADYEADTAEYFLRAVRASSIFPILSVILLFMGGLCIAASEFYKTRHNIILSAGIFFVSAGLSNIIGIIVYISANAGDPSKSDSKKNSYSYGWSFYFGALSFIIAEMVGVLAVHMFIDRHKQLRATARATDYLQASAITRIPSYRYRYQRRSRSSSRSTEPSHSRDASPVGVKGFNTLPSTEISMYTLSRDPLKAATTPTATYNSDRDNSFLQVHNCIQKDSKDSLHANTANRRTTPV
Target sequence (P19491 whole entry, looked up): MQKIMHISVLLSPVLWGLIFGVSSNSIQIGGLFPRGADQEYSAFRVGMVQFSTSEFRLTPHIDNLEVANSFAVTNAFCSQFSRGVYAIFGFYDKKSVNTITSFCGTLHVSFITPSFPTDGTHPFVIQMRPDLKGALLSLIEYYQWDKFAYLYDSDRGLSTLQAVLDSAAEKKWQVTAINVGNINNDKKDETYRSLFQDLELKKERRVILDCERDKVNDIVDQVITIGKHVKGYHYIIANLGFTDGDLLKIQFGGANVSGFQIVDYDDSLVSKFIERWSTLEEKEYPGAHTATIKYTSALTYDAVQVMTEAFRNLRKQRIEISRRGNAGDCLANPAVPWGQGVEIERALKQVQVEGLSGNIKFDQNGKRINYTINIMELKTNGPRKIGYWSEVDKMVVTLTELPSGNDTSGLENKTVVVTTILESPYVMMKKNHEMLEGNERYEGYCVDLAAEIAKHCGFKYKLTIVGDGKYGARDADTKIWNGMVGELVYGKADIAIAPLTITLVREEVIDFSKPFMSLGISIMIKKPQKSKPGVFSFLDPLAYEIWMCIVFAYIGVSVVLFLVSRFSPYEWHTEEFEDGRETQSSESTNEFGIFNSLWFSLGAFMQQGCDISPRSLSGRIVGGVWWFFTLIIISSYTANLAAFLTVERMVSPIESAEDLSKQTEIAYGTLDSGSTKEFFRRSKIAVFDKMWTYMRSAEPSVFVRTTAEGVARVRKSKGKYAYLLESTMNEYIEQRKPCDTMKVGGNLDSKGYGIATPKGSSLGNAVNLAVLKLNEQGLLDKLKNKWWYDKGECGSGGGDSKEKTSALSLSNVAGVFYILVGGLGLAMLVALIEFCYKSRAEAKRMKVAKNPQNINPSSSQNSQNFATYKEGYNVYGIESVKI
GIRK2 activator: Activators of human GIRK2-containing channels | P48051 | HEK293 GIRK2/NPY4 cells, thallium flux fluorescence | activation (% efficacy), % for hits at 37.5 µM | 34,000 tested, under 10 active;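 active means primary screen hit, no activity in plain HEK293 cells, and in GIRK2-only cells above 5% efficacy rising with concentration; inactive means the rest, including fluorescent compounds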;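 further: efficacy is normalized control-subtracted fluorescence 15 s after thallium addition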
Calls only; 0 = inactive; - = no result given; + = active, no number; ! = not active in a repeat.

SMILES | AMPAR-TARP mod | GIRK2 activator
COc1ccc(NC(=O)C(C)Sc2nnnn2-c2ccc(OC)cc2)cc1 (stereo unspecified) | 0 | -
CC1=NN(c2ccccc2)C(=O)C1C(=O)c1ccc(Br)o1 (stereo unspecified) | + | 0
CCOC(=O)c1ccc(S(=O)(=O)N2CCN(c3ccc4nnc(CC)n4n3)CC2)cc1 | 0 | 0
Cc1ccc(C)c(N2C(=O)N(Cc3ccc(Br)cc3F)C3CS(=O)(=O)CC32)c1 (stereo unspecified) | 0 | -
O=C(CSCc1ccccc1)N1CCN(Cc2nnnn2-c2ccc(F)c(F)c2)CC1 | + | 0
O=C(Nc1cccc(Br)c1)c1ccc(=O)n(Cc2ccc(C(F)(F)F)cc2)c1 | 0 | 0
CCSc1ccccc1C(=O)NC1CNC(=O)C1 (stereo unspecified) | 0 | -
CCN1C(SCC(=O)Nc2ccc(OC)c(OC)c2)=NS(=O)(=O)c2ccccc21 | 0 | 0
Cc1ccc(=O)n(CCNC(=O)C2CC(=O)N(c3ccc(C)c(C)c3)C2)n1 (stereo unspecified) | 0 | 0
CCN1CCc2nc(N)sc2C1 | + | 0
NC(=S)c1cc2ccc(O)cc2oc1=O | 0 | -
CN1C(=O)NC(c2cccs2)C2=C1CN(CCN1CCCCC1)C2=O (stereo unspecified) | 0 | 0
COc1cccc2cc(-c3nnc(NC(=O)c4ccn(C)n4)o3)oc12 | 0 | 0
CCS(=O)(=O)c1cccc(C(=O)N(CCN2CCOCC2)c2nc3c(C)c(C)ccc3s2)c1 | + | -
O=S(=O)(Nc1ccc2cn[nH]c2c1)c1ccc(Br)cc1 | 0 | -
O=C(CSc1ccc(NC(=O)c2ccccc2)nn1)Nc1nccs1 | 0 | 0
CCCCc1ccc2nc(N(C)CC(=O)O)sc2c1 | 0 | 0
Cc1nn(C(C)(C)C)c(OC(=O)c2ccccc2Br)c1S(=O)(=O)c1ccccc1 | + | -
O=C(Nc1ccc(-c2ccc(N3CCOCC3)nn2)cc1)Nc1ccccc1F | 0 | 0
O=C(NCc1cccc2ccccc12)Nc1ccc(Cl)c(N2CCCS2(=O)=O)c1 | + | 0
Cc1cc(C)c2c(n1)sc1c(N3CCN(CCO)CC3)ncnc12 | + | 0
O=C(Nc1cccc(-c2nc3cccnc3s2)c1)Nc1cccs1 | 0 | 0
CC(C)(C)C(=O)NCCC(O)c1ccccc1 (stereo unspecified) | 0 | 0
CCOc1cccc2sc(N(CCN3CCOCC3)C(=O)CCc3ccccc3)nc12 | 0 | 0
O=C(CSc1ncc(S(=O)(=O)c2ccc(Br)cc2)c(=O)[nH]1)Nc1ccccc1F | + | -
SMILES | AMPAR-TARP mod | GIRK2 activator
CC(C)(C)n1nc2c(c1-n1cccc1)CN(C(=O)c1cccs1)C2 | 0 | 0
CN1C(=O)N(C)C2(CCN(C(=O)c3ccc(C(C)(C)C)cc3)CC2)C1=O | 0 | 0
CC(C)CCN1C(=O)C(C)(C)COc2ccc(NC(=O)COc3ccccc3)cc21 | + | -
COc1ccc(S(=O)(=O)Nc2nc(CCC(=O)NCc3ccc4c(c3)OCO4)cs2)cc1 | 0 | 0
CN(C)c1ccc(-c2noc(-c3cc4ccc(O)cc4oc3=O)n2)cc1 | + | 0
COc1cc(C(=O)N2CCOC(c3ccccc3)C2)cc(OC)c1OC (stereo unspecified) | - | 0
COc1ccc(S(=O)(=O)Nc2nc(CCC(=O)Nc3ccc(F)c(F)c3)cs2)cc1 | 0 | 0
C=CCN1CC(c2nc3ccccc3n2Cc2cc(C)ccc2C)CC1=O (stereo unspecified) | + | -
Cc1cc(C(=O)N(CCCN(C)C)c2nc3ccccc3s2)on1 | - | 0
Cn1c(=O)c2cc(C(=O)NCCCn3ccnc3)sc2n(C)c1=O | + | 0
CC(Oc1ccccc1)C(=O)NCCn1ncc2c(NCCc3ccccc3)ncnc21 (stereo unspecified) | 0 | -
O=C(CCc1ccccc1)N1CCC(COCc2ccccc2)CC1 | 0 | 0
CN(C)S(=O)(=O)c1ccc(C(=O)Nc2ccc(OC(F)(F)F)cc2)o1 | + | 0
Cc1ccc(S(=O)(=O)NCCn2nc(-c3ccc(Cl)cc3)ccc2=O)cc1C | 0 | -
COc1ccccc1CNC(=O)CC1CCCCN1S(=O)(=O)c1ccc(C)cc1 (stereo unspecified) | + | -
O=C(NCc1cccnc1)c1cccc(Oc2ncccn2)c1 | - | 0
Cn1c(O)c(N=Nc2nc3c(c(=O)[nH]c(=O)n3C)n2CCCOc2ccccc2)c(=O)n(C)c1=O | 0 | -
COc1ccc(-c2nnc(NC(=O)c3ccc(OC(C)C)cc3)o2)cc1OC | 0 | 0
Cc1ccc(S(=O)(=O)N2CCCCC2CC(=O)NCc2ccccn2)cc1 (stereo unspecified) | 0 | 0
Cc1nc(N2CCCCC2)cc(N2CCN(C(=O)c3ncccn3)CC2)n1 | 0 | 0
CC(C)c1nnc(C2CCN(S(=O)(=O)c3ccc4c(c3)CCCC4)CC2)o1 | + | 0
CCCC(=O)Nc1ccc(S(=O)(=O)N2CCN(c3ccc4nnc(C)n4n3)CC2)cc1 | + | 0
CCCCn1c(=O)c2c(nc3n2CC(C)CN3c2ccccc2OC)n(C)c1=O (stereo unspecified) | 0 | -
COc1ccc(S(=O)(=O)N2CCCCC2CC(=O)NCc2ccc(Cl)cc2)cc1 (stereo unspecified) | 0 | -
Cc1ccc(S(=O)(=O)c2c(C)nn(C(C)(C)C)c2OC(=O)c2ccccc2C)cc1 | 0 | -
SMILES | AMPAR-TARP mod | GIRK2 activator
O=C1Cc2cc(NC(=O)NCc3cccc4ccccc34)ccc2N1 | 0 | 0
COc1cccc(-c2cc3ccc(OC(C)=O)cc3oc2=O)c1 | 0 | 0
COc1ccc(-c2nn(C)c(=O)c3ccccc23)cc1CNC(=O)COc1cccc(C)c1 | + | -
CCN(CC)CCNC(=O)C(=O)Nc1ccc([N+](=O)[O-])cc1 | 0 | -
COCC(=O)NCC1(c2ccc(OC)cc2)CCCC1 | 0 | 0
CCOC(=O)NCCc1ccsc1 | 0 | 0
COCC(C)(O)CNC(=O)c1cn(C)nc1OC (stereo unspecified) | + | 0
O=C(Nc1ccccc1)Nc1ccc2c(c1)N(C(=O)c1ccccc1)CCC2 | - | 0
O=C(CCCS(=O)(=O)c1ccc(Cl)cc1)Nc1nc(-c2cc([N+](=O)[O-])cs2)cs1 | 0 | -
Cn1nc(CNC(=O)c2cccc(C#N)c2)c2ccccc2c1=O | + | 0
Cc1nc(C)c(C(=O)N2CCN(c3ccc(N(C)C)nn3)CC2)s1 | + | 0
O=C(/C=C/c1ccccc1)Nc1ccc2c(c1)N(C(=O)c1ccccc1)CCC2 | + | 0
COc1ccc(NS(=O)(=O)c2c(C)cc(C)c(N(C)S(C)(=O)=O)c2C)cc1 | + | 0
COCC(C)(O)CNC(=O)c1ccccc1C(F)(F)F (stereo unspecified) | 0 | 0
Cn1c(=O)c2c(nc(NCc3ccccc3)n2CC(=O)N=Nc2c(O)[nH]c3ccccc23)n(C)c1=O | + | -
OC(COc1ccc2ccccc2c1)CN1CCN(c2ccccc2F)CC1 (stereo unspecified) | 0 | -
CN(CCCC(N)=O)S(=O)(=O)c1ccc2c(c1)C(=O)c1ccccc1C2=O | + | -
O=C(Cn1ncccc1=O)NCCOc1ccc2nnc(-c3ccccc3)n2n1 | 0 | 0
CCCN(CCC)S(=O)(=O)c1ccc(C(=O)Nc2ccccc2OC)cc1 | + | -
O=C(NCCn1nc(-c2ccco2)ccc1=O)C1CN(c2nc3c(F)cccc3s2)C1 | 0 | 0
O=C(c1nc2ccccc2s1)N1CCC(c2ccsc2)CC1 | 0 | 0
O=C(Nc1sc2c(c1-c1nc3ccccc3s1)CCN(Cc1ccccc1)C2)c1cccs1 | + | -
CCOC(=O)N1CCc2nc(NC(C)=O)sc2C1 | 0 | 0
